PubChem BioAssay AID894 (National Center for Advancing Translational Sciences (NCATS), 2007)
In all, about 150,000 compounds went through this assay and about 6,500 (4.3%) were called active. Inconclusive results (about 12%) are left out. The sample as a whole holds a higher share of actives than the screen did. Values without a mark were called inactive. Calls follow the shape of the dose curve; as a rule, active = well fitted inhibition curve with a large enough effect (not every such curve was filed as active); inconclusive = small, poorly fitted or top-dose-only effect, or another doubt; inactive = no such curve, though single readings can be large or run the other way.

Target: 15-hydroxyprostaglandin dehydrogenase [NAD(+)] (Homo sapiens) (UniProt P15428)
Experiment: qHTS Assay for Inhibitors of HPGD (15-Hydroxyprostaglandin Dehydrogenase)
Conditions: purified HPGD, NADH fluorescence kinetic, PGE2 substrate; activity change, negative = inhibition: active compounds read low
Summary of the method: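 NADH formation kinetics: reaction with 30 uM PGE2 and 1 mM NAD+ (final), 20 nM enzyme, Tris-HCl pH 8 with Tween 20, after 15 min compound preincubation at room temperature. Fluorescence change, last versus first of five reads.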
% is scaled to controls: 0 for no effect and ±100 for the full control effect; potency is read from the fitted curve at half-maximal effect.

Sequence of 15-hydroxyprostaglandin dehydrogenase [NAD(+)] (Homo sapiens) (P15428 whole entry, looked up): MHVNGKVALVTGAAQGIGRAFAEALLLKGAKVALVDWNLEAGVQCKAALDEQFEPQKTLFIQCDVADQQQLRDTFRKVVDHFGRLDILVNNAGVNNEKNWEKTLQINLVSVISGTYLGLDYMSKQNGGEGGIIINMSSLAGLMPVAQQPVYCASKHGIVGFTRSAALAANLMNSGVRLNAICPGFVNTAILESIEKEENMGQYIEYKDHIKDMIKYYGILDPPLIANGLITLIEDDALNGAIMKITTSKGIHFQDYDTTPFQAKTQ

| Structure (SMILES) | Potency | activity change, negative = inhibition |
| --- | --- | --- |
| COc1ccc(C(C(=O)NC2CCCCC2)N(C(=O)CCl)c2ccccc2Cl)cc1 (centres undefined) |  | -4.95% |
| CCOC(=O)c1nc(-c2ccc3c(c2)OCO3)[nH]c1C |  | -11.1% |
| COc1ccc(C(C[N+](=O)[O-])n2nc(C)cc2C)cc1 (centres undefined) | 31.6 µM (active) |  |
| CCN1CN(Cc2ccccc2)CNC1=S |  | -9.5% |
| CCOC(=O)C1=C(c2ccc(OC)cc2)C(=O)c2ccccc2C1=O |  | -6.53% |
| Cc1cccc(N2CCN(C(=O)/C=C/c3ccco3)CC2)c1C |  | -20.4% |
| CN(Cc1ccccc1)C(=O)COc1ccccc1 |  | -21.3% |
| O=C(CSc1nc2ccccc2[nH]1)Nc1nc(-c2ccccc2)c(-c2ccccc2)o1 |  | -28.7% |
| O=C(CCCOc1ccccc1)NCc1ccco1 | 12.6 µM (active) |  |
| Cn1c(-c2sc3cc(C(F)(F)F)cnc3c2-c2ccccc2)n[nH]c1=S | 31.6 µM (active) |  |
| CS(=O)(=O)N(Cc1ccc(Cl)cc1)c1ccc(C(=O)NCCSCc2ccco2)cc1 |  | -4.85% |
| COC(C(=O)NCc1ccccc1C)c1ccccc1 (centres undefined) |  | -8.94% |
| COc1cc(CN2CC(C)CC(C)C2)cc([N+](=O)[O-])c1O (centres undefined) |  | -17.1% |
| CCCCCCCCCOC1OC(CO)C(O)C(O)C1NC(C)=O (centres undefined) |  | -3.92% |
| CCCCCCn1c(SCC(=O)c2ccccc2)nc2c1c(=O)[nH]c(=O)n2C |  | -21.9% |
| CCCN(CCC)C(=S)Nc1cc(C(=O)OC)ccc1C(=O)OC |  | -9.23% |
| COC(=O)N1C(/C=C/C=C/c2ccc(OC)cc2)=Cc2ccccc2C1CC(C)=O (centres undefined) |  | -15% |
| CC(=O)N/C(=C/c1ccc(OC(F)F)cc1)C(=O)O |  | -3.55% |
| COc1ccc(Nc2ncnc3ccc(OC)cc23)cc1 |  | -4.83% |
| CCOC(=O)NC(=O)C(=CNc1cccc(OC)c1)C(=O)NC(=O)OCC |  | -21.8% |
| Cc1cc(=O)n2nc(N3CCCC(C(=O)NCCC4=CCCCC4)C3)sc2n1 (centres undefined) |  | -11.9% |
| CCC(=O)Nc1sc(C(=O)N2CCCCC2)c(C)c1C#N | 4.47 µM (active) |  |

| Structure (SMILES) | Potency | activity change, negative = inhibition |
| --- | --- | --- |
| Cc1c(O)c(Br)c(C)c(O)c1Br (tested in a mixture with another compound) | 0.891 µM (active) |  |
| Cc1cccc(C)c1NC(=O)CSc1nnc(-c2ccccc2)n1Cc1ccc2c(c1)OCO2 |  | -8.72% |
| COc1ccc(C(=O)Nc2c(Cl)cc(Cl)cc2C(=O)N2CCC(C)CC2)cc1 |  | -13.4% |
| CCC(C)NC(=O)CCCc1ccccc1 (centres undefined) |  | -18.7% |
| CCC1C=C(c2ccccc2)C=CN=C1N(CC)CC (centres undefined) |  | -4.96% |
| Cc1cnc(NC(=O)CSc2nnc(C)s2)s1 |  | -0.21% |
| COC(=O)c1c(NC(=O)CN2C(=O)NC(CCc3ccccc3)C2=O)sc2c1CCCCC2 (centres undefined) |  | -23.3% |
| Cc1ccc(C(c2nnnn2CS(=O)(=O)c2ccc(C)cc2)N2CCC(C(N)=O)CC2)cc1 (centres undefined) |  | -7.21% |
| CCOC(=O)c1sc(NC(=O)CSc2ncccn2)c(C#N)c1C |  | -17.5% |
| COc1ccc(Cn2nnc3c(=O)[nH]c(C4CCN(C(=O)c5ccccc5Cl)CC4)nc32)cc1 | 7.94 µM (active) |  |
| CCOc1c(Br)cc(/C=C2\C(=O)N(CCC#N)N=C2C)cc1OC | 5.01 µM (active) |  |
| CN(c1ccc(C(=O)NCc2ccccn2)cc1)S(C)(=O)=O |  | -25.1% |
| Cc1ccc(Cn2nnc3c(=O)n(CC(=O)N4CCCCC4)cnc32)cc1 |  | -22% |
| Cc1cc(C)nc(SC2CCCCC2NS(=O)(=O)c2ccc(Cl)cc2)n1 (centres undefined) |  | -1.86% |
| O=C(c1cccs1)N1CCN(C(=O)N2CCOCC2)CC1 |  | 2.42% |
| O=C(N/N=C\c1ccc(Br)cc1)c1ccc(Cn2cccn2)o1 |  | -5.99% |
| N#Cc1ccccc1NC(=O)c1cccc(COc2ccc(Cl)cc2Cl)c1 |  | -14.4% |
| CC(C)CNC(=O)COC(=O)c1ccccc1OCC(=O)Nc1ccc(Br)cc1 |  | -5.33% |
| COC(=O)c1cccc(-n2[nH]nnc2=S)c1 | 28.2 µM (active) |  |
| O=C(NC(=S)NC1CCSC1=O)c1ccccc1F (centres undefined) |  | -13.4% |
| Cc1ccc(S(=O)(=O)N/N=C\c2cc3c(cc2[N+](=O)[O-])OCO3)cc1 |  | -28.1% |
| O=C(NCC1CCCO1)C(C(=O)c1ccccc1)n1cc(Cl)ccc1=O (centres undefined) |  | -7.62% |

| Structure (SMILES) | Potency | activity change, negative = inhibition |
| --- | --- | --- |
| CC(Sc1nnc2c(n1)C1CCC2(C)C1(C)C)C(=O)Nc1ccccc1 (centres undefined) |  | -10.3% |
| CC(Cc1cccs1)NC(=O)c1cccc(Cl)c1 (centres undefined) | 7.94 µM (active) |  |
| CCCSc1nc2[nH]ncc2c(=O)[nH]1 |  | -15.8% |
| O=C(NC1CCCCC1)c1cc([N+](=O)[O-])ccc1N1CCOCC1 |  | -0.536% |
| Cc1ccc(NC(=O)CSCC(=O)NC2CCCCC2)cc1 | 15.8 µM (active) |  |
| Cc1cc(C(=O)NNC(=S)Nc2ccccc2C)cs1 |  | -17.5% |
| O=C(c1cc(-c2cccs2)on1)N1CCCCC1 | 1.78 µM (active) |  |
| COC(=O)C1=C(C)NC2=C(C(=O)c3ccccc32)C1c1ccc(-c2ccc(C(=O)O)cc2)o1 (centres undefined) | 17.8 µM (active) |  |
| C=CC1=C2C=C(C3CC3)N(C(CO)CO)C=C2C(=O)C(C)(OC(=O)c2ccco2)C1=O (centres undefined) |  | -2.61% |
| O=C(Nc1ccn(Cc2ccccc2)n1)c1n[nH]c([N+](=O)[O-])c1Cl | 28.2 µM (active) |  |
| CCC1(C(=O)c2ccccc2)C(c2cccc([N+](=O)[O-])c2)C1(C(=O)OC)C(=O)OC (centres undefined) |  | -4.68% |
| Cc1cc(C)cc(OCC(=O)NNC(=O)CCN2C(=O)c3ccccc3C2=O)c1 |  | -12.4% |
| COC(=O)CCNc1ccc2c(c1)OCCO2 |  | -9.02% |
| Cn1ncc2c(Nc3cccc4ccccc34)ncnc21 |  | -9.06% |
| Cc1ccc(/C=N/NC(=O)CNC(=O)COc2ccccc2)o1 |  | -5.29% |
| N=c1c2c3c(sc2ncn1N)CCCCC3 |  | -10.1% |
| Nc1nc(NC(=O)/C=C/c2ccccc2)nn1-c1ccccc1 |  | -3.01% |
| NC(=O)c1c(NC(=O)CSc2nnc(-c3ccco3)n2N)sc2c1CCCC2 | 14.1 µM (active) |  |
| CCOC(=O)c1c(C)[nH]c(C)c1C(=O)CSc1nc(N)cc(N)n1 |  | -1% |
| Cc1c(Br)c([N+](=O)[O-])nn1CC(=O)Nc1sc2c(c1C(=O)OC(C)C)CCC(C)C2 (centres undefined) |  | -1.95% |
